Molecules are shown by their SMILES. Compounds without any hit were thinned out: in the full panel of roughly 83,000, 20% have a hit.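 Step 1: grow cells in 96-well plates. Step 2: add test compound at a single concentration. Step 3: incubate 48 h. Step 4: record percent growth.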 Unmarked numbers belong to inactive results. The source made the active and inactive calls. Rule for the calls: active = growth percent below 10; inactive = the rest.

Among the test systems are SK-MEL-2 melanoma; EKVX NSCLC; SN12C renal; UO-31 renal; TK-10 renal; ACHN renal; CAKI-1 renal; A498 renal; CCRF-CEM leukemia; MOLT-4 leukemia.
Common to all, as to assay: NCI-60 one-dose screen, 48 h (100 = growth as untreated, 0 = no growth, -100 = all killed)
Common to all, as to details: 10 µM unless noted

Turning to `CN1CCN(Cc2ccc(NC(=O)c3[nH]ncc3Nc3ncnc4sccc34)cc2)CC1`, the growth in the assay on SK-MEL-2 melanoma is 7.08% (active); in the assay on EKVX NSCLC it was 16.1%; in the assay with SN12C renal, 4.54% (active); in the assay with UO-31 renal it was 14.8%; in the assay with TK-10 renal, 16.3%; in the assay on ACHN renal it was 1.08% (active). The growth was 6.37% (active) in the assay on CAKI-1 renal, -35.5% (active) with A498 renal and 8.16% (active) with CCRF-CEM leukemia.
As to `O=c1cc(-c2ccccc2)[nH]c2ccccc12`, the growth is 55.8% in the assay with SK-MEL-2 melanoma; 50.5% in the assay on EKVX NSCLC; 91.6% with SN12C renal; 46.6% with UO-31 renal; 11.4% with TK-10 renal; 48.8% with ACHN renal. Moreover, the growth in the assay on CAKI-1 renal was 47.4%; in the assay on A498 renal it was 47.6%; in the assay with CCRF-CEM leukemia, 15.2%; in the assay on MOLT-4 leukemia it was 32%.
Turning to `CC1=N/C(=C\c2cccc(Br)c2)C(=O)O1`, the growth is 109% in the assay with SK-MEL-2 melanoma; 99.5% in the assay on EKVX NSCLC; 98.2% with SN12C renal; 90.1% in the assay with UO-31 renal; 101% in the assay with TK-10 renal; 109% in the assay on ACHN renal. Also, the growth in the assay with CAKI-1 renal is 100%; in the assay on A498 renal, 119%; with CCRF-CEM leukemia, 107%.
Regarding `Nc1nc(-c2ccc(F)cc2)cc(-c2cnn(-c3ccccc3)n2)n1`, the growth in the assay with SK-MEL-2 melanoma is 96%; with EKVX NSCLC, 99.7%; with SN12C renal it was 111%; in the assay on UO-31 renal, 86.8%; in the assay with TK-10 renal, 121%; in the assay on ACHN renal it was 100%. The growth in the assay on CAKI-1 renal is 86.2%; in the assay on A498 renal it was 85.9%; in the assay with CCRF-CEM leukemia it was 103%; in the assay with MOLT-4 leukemia, 104%.
For `O=C(Nc1nc(-c2ccccc2)cc(-c2ccc(Cl)cc2)n1)c1ccncc1`, the growth is 98.8% in the assay on SK-MEL-2 melanoma; 82.3% in the assay with EKVX NSCLC; 104% in the assay on SN12C renal; 70.8% with UO-31 renal; 107% with TK-10 renal; 97.4% in the assay with ACHN renal. Also, the growth in the assay with CAKI-1 renal was 77.7%; in the assay on A498 renal, 71.5%; in the assay on CCRF-CEM leukemia, 98.3%; with MOLT-4 leukemia it was 93%.
In the case of `O=C(CO[N+](=O)[O-])Nc1ccc(C(=O)/C=C/c2ccc(Cl)cc2)cc1`, the growth with SK-MEL-2 melanoma is 81.7%; in the assay with EKVX NSCLC, 67.9%; in the assay on SN12C renal, 46.8%; with UO-31 renal, 32%; in the assay with TK-10 renal, 45.7%; in the assay with ACHN renal it was 62.3%. Further, the growth was 74.9% with CAKI-1 renal, 103% in the assay on A498 renal and 20.1% in the assay with CCRF-CEM leukemia.
As to `COc1cc(OC)c(/C=C/S(=O)(=O)Cc2cnc(OC)c(N)c2)c(OC)c1`, the growth in the assay on SK-MEL-2 melanoma was 24.2%; in the assay on EKVX NSCLC, 37.9%; with SN12C renal, 23.7%; in the assay on UO-31 renal, 25.5%; in the assay with TK-10 renal, 27.9%; in the assay with ACHN renal it was 25.7%. In addition, the growth was 34% with CAKI-1 renal, -1.94% (active) with A498 renal, 15.8% in the assay on CCRF-CEM leukemia and 1.79% (active) in the assay with MOLT-4 leukemia.
With `O=C(CN1CCN(c2cc3c(cc2F)c(=O)c(C(=O)O)cn3C2CC2)CC1)Nc1nc(-c2ccc(Cl)cc2)cs1`, the growth was 21.9% in the assay with SK-MEL-2 melanoma; 35.4% in the assay with EKVX NSCLC; 15.8% with SN12C renal; 20.2% with UO-31 renal; 26.7% in the assay with TK-10 renal; 25.1% in the assay with ACHN renal. For the same molecule, the growth is 30.4% in the assay on CAKI-1 renal, 4.43% (active) with A498 renal, 23.8% with CCRF-CEM leukemia and 30.5% in the assay with MOLT-4 leukemia.
For `Oc1cc(O)c2c(=S)cc(-c3ccc(Cl)cc3)oc2c1`, the growth was 4.4% (active) in the assay on SK-MEL-2 melanoma; 70.2% in the assay on EKVX NSCLC; 25.5% in the assay with SN12C renal; 18% with UO-31 renal; 58.9% in the assay on TK-10 renal; 23.6% in the assay with ACHN renal. Further, the growth is 76.5% in the assay with CAKI-1 renal, 59.1% with A498 renal, 15.8% in the assay on CCRF-CEM leukemia and 24.1% with MOLT-4 leukemia.
`O=C(CNC1C2CC3CC(C2)CC1C3)Sc1nnc2sc3ccccc3n12` (stereo not given): the growth is 108% in the assay on SK-MEL-2 melanoma; 93% with EKVX NSCLC; 101% with SN12C renal; 78.3% in the assay on UO-31 renal; 127% in the assay with TK-10 renal; 100% in the assay on ACHN renal. Also, the growth with CAKI-1 renal is 76.4%; in the assay on A498 renal, 107%; in the assay on CCRF-CEM leukemia it was 86.1%.
In the case of `O=C(/C=C/c1cc2ccccc2[nH]c1=O)/C=C/c1cc2ccccc2[nH]c1=O`, the growth with SK-MEL-2 melanoma was 54%; with EKVX NSCLC, 47.3%; in the assay with SN12C renal it was 23.8%; in the assay with UO-31 renal, -83.8% (active); with TK-10 renal, -14.8% (active); in the assay on ACHN renal it was -11.2% (active). Further, the growth in the assay on CAKI-1 renal was 31.9%; in the assay on A498 renal, 30.4%; in the assay with CCRF-CEM leukemia, 17.8%; with MOLT-4 leukemia it was 31.6%.
On to `Nc1c(C(=O)Nc2cccc3c2OCCO3)sc2nc3c(cc12)CN(Cc1ccccc1)CC3`, for which the growth in the assay with SK-MEL-2 melanoma was 56.2%; in the assay with EKVX NSCLC it was 83.3%; in the assay with SN12C renal, 87.2%; with UO-31 renal, 60.4%; in the assay on TK-10 renal, 96.8%; in the assay on ACHN renal, 77.2%. The growth in the assay on CAKI-1 renal was 55.3%; in the assay with A498 renal, 37.9%; in the assay on CCRF-CEM leukemia, 36.3%; in the assay on MOLT-4 leukemia, 52.5%.
Consider `CCOC(=O)C(=Cc1ccccc1F)C(=O)OCC`, for which the growth is 98.4% with SK-MEL-2 melanoma; 97.6% with EKVX NSCLC; 86.9% in the assay with SN12C renal; 87.7% with UO-31 renal; 123% in the assay with TK-10 renal; 92.7% in the assay on ACHN renal. The values for the growth in the assay with CAKI-1 renal, in the assay with A498 renal and in the assay with CCRF-CEM leukemia were 96.5%, 131% and 95.8%, respectively.

The values are drawn from PubChem BioAssay (NCI).
